Reference: the supplement of paper PMC11732987, “Enantioselective OTUD7B fragment discovery through chemoproteomics screening and high-throughput optimisation” (Communications Chemistry, 2025)

Columns and labels:
Test in all cases: log2 ratio of Biotin-Ahx-Ub-VS probe labelling (fragment/DMSO); higher = less target engagement (more negative = stronger competition), active = hit call of the paper (q ≤ 0.05, log2 ratio ≤ -1)
Settings in all cases: compound concentration: 200 uM; treatment time: 3 h
OTUD6B = target: T1, OTUD6B (UniProt Q8N6M0)
T1 sequence (whole entry): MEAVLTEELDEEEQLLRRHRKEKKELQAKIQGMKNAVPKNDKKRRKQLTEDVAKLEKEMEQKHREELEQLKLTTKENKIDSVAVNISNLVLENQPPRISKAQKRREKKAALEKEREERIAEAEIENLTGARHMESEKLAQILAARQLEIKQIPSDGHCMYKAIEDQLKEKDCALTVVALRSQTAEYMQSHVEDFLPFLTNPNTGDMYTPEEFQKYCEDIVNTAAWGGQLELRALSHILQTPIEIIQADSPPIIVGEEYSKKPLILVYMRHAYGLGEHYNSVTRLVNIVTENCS
Procedure, shortened: (§1)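 Lysate from HEK293T cells, 495 µg per sample in Tris/CHAPS/IGEPAL buffer with protease inhibitors, was treated for 3 h in triplicate with fragment at 200 µM or vehicle. Biotin-Ahx-Ub-VS was next added at 0.5 µM final for 1 h. The labelled DUBs were enriched with NeutrAvidin, digested with LysC and trypsin, and run by diaPASEF LC-MS/MS, with values given as average log2 fragment/vehicle ratios by unpaired t-test on global-median-normalised Spectronaut quantities of proteins with ≥2 unique peptides.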

OTUD7B = target: T2, OTUD7B (UniProt Q6GQQ9)
T2 sequence (whole entry): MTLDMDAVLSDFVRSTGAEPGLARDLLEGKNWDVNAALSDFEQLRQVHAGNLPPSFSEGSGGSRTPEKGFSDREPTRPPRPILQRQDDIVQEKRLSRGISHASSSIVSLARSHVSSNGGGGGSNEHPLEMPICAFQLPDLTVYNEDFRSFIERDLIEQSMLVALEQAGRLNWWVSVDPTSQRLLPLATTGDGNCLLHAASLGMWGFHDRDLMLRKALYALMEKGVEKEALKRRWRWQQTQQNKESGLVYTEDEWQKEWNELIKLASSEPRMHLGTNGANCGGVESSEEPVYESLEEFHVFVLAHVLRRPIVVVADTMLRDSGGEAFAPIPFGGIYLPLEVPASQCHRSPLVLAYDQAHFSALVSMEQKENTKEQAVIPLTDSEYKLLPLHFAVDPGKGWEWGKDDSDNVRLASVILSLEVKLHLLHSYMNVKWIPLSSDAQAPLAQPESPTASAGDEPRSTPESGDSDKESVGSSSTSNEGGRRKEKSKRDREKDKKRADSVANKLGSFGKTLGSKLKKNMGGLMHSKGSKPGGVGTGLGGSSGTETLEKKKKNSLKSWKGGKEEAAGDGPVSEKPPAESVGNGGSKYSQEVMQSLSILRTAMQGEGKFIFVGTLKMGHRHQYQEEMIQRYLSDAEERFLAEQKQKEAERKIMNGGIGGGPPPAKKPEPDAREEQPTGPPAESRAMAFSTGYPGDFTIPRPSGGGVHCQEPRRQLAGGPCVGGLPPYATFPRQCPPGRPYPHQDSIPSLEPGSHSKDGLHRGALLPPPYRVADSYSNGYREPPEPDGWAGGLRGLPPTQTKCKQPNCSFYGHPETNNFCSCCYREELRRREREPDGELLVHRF
Procedure, shortened: as §1

PRPF8 = PRPF8 (UniProt Q6P2Q9)
Procedure, shortened: as §1

PSMD7 = target: T3, PSMD7 (UniProt P51665)
T3 sequence (whole entry): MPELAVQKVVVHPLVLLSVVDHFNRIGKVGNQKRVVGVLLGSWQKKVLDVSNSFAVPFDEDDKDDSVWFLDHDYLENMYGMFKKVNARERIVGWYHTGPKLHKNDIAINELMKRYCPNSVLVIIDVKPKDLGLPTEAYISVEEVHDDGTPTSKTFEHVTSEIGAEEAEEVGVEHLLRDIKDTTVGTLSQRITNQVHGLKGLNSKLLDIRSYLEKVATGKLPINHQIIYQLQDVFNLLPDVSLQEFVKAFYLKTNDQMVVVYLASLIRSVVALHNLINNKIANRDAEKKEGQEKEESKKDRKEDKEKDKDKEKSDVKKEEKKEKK
Procedure, shortened: as §1

UCHL1 = UCHL1 (UniProt P09936)
Procedure, shortened: as §1

UCHL3 = target: T4, UCHL3 (UniProt P15374)
T4 sequence (whole entry): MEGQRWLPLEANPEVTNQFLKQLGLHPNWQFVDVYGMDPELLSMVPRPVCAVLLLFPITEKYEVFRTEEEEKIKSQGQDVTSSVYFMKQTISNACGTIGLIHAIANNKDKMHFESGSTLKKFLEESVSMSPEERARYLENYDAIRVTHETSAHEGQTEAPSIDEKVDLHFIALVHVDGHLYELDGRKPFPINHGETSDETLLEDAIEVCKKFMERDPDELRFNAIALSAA
Procedure, shortened: as §1

UCHL5 = target: T5, UCHL5 (UniProt Q9Y5K5)
T5 sequence (whole entry): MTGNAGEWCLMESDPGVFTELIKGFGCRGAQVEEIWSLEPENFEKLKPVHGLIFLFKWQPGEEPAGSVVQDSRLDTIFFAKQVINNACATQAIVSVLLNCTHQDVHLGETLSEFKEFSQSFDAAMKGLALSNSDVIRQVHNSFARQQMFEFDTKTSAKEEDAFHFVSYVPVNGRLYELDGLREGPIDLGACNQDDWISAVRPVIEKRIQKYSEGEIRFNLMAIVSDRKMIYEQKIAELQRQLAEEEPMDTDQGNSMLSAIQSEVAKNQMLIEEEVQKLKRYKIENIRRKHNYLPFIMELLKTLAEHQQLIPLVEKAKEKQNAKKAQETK
Procedure, shortened: as §1

USP10 = USP10 (UniProt Q14694)
Procedure, shortened: as §1

USP15 = target: T6, USP15 (UniProt Q9Y4E8)
T6 sequence (whole entry): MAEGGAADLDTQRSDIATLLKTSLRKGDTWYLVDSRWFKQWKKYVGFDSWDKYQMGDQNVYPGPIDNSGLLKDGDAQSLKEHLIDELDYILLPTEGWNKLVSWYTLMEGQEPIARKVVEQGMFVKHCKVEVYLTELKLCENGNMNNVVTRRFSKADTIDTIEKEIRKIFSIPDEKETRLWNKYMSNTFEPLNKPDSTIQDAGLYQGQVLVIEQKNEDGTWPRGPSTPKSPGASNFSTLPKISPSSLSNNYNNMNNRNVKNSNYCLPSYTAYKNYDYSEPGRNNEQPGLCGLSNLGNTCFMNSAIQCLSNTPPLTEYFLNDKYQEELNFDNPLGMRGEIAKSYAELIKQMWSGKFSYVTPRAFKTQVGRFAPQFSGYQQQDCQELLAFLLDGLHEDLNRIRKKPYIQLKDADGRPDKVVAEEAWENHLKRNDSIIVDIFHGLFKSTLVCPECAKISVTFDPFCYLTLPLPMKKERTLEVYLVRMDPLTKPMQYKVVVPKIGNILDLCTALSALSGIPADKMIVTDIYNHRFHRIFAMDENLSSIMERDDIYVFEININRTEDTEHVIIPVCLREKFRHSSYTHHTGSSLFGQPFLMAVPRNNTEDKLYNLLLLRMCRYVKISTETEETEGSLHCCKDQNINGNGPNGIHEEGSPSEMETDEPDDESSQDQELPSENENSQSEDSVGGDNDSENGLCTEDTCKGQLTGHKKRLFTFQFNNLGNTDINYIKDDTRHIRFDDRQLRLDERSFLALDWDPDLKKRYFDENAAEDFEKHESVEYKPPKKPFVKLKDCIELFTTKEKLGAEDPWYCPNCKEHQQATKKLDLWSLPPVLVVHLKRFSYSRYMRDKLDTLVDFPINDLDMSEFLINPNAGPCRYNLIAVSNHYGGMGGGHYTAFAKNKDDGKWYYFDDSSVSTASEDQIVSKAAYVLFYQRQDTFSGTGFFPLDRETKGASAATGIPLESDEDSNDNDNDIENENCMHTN
Procedure, shortened: as §1

USP16 = USP16 (UniProt Q9Y5T5)
Procedure, shortened: as §1

Measured: log2 ratio of Biotin-Ahx-Ub-VS probe labelling

Chain of USP10 (Q14694 whole entry): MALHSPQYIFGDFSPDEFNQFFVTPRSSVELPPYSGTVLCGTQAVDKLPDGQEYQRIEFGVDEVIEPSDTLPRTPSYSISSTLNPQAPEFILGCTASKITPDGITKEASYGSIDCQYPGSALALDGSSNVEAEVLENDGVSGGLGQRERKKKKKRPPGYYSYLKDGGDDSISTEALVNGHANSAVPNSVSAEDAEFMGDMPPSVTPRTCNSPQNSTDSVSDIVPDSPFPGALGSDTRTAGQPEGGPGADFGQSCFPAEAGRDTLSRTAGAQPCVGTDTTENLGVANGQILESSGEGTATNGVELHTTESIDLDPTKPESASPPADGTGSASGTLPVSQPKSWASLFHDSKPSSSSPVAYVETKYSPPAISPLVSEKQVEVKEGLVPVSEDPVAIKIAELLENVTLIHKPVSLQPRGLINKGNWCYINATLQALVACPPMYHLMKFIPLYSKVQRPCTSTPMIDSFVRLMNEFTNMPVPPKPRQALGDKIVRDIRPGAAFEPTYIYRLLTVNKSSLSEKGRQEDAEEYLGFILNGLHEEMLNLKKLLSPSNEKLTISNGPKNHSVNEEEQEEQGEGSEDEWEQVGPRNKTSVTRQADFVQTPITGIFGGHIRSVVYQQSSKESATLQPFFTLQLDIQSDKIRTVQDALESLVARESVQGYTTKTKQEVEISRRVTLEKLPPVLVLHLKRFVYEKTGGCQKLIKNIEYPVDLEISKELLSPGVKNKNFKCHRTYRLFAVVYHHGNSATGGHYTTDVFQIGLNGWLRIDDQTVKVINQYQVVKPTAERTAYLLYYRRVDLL
Chain of UCHL1 (P09936 whole entry, looked up): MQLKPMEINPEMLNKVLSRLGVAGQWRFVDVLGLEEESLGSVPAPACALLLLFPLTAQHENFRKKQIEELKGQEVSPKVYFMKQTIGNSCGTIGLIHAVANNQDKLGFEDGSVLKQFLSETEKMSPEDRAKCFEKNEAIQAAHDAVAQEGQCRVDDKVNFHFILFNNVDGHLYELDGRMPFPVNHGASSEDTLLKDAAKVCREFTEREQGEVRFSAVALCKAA
Chain of USP16 (Q9Y5T5 whole entry, looked up): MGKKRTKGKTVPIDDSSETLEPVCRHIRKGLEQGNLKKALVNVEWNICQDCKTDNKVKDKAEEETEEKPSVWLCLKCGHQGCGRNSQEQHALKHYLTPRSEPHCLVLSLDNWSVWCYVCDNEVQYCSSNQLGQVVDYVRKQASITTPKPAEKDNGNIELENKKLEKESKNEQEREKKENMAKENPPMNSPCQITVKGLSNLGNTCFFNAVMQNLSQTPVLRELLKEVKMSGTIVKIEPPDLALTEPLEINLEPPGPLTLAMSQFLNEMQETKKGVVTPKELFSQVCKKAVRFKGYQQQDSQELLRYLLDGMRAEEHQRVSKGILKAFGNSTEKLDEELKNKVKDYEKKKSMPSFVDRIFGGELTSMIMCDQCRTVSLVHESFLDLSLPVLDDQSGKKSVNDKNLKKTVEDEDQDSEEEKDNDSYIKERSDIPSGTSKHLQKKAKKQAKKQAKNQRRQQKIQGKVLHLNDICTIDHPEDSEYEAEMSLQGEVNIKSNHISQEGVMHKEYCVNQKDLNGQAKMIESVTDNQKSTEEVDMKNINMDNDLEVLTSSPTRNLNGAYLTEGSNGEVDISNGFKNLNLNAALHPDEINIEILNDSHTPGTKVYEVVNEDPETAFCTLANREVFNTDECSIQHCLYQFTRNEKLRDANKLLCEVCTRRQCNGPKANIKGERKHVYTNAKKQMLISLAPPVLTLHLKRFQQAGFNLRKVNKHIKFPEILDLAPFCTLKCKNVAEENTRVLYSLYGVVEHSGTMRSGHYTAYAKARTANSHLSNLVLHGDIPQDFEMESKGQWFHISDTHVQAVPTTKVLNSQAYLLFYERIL

O=C(CCl)Nc1ccc2c(c1)OC(F)(F)O2
inactive: OTUD6B -0.167 | OTUD7B -0.873 | PRPF8 0.00481 | PSMD7 -0.159 | UCHL3 0.0771 | UCHL5 -0.471 | USP10 -0.126 | USP15 -0.192 | USP16 0.132
active: UCHL1 -1.06
